# Screening results from PubChem.
# PI5P4K alpha inh – blocks human PI5P4K alpha kinase activity; max response, %; PI5P4Kalpha enzyme, ADP-Glo luminescence, 60 min; hits give low values; 330,000 tested, 1.2% active; P48426; active means max response of -50% or lower; inconclusive means between -30% and -50%; inactive means -30% or higher; further: value at the top dose of about 77 µM; on the % scale 0 is the no-effect control and ±100 the full control effect
#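 PI5P4Kalpha ADP-Glo assay; 5 microM ATP final; 60 min RT reaction; HEPES pH 7.4/EGTA/CHAPS, 5% DMSO; controls lacking substrate or enzyme; luminescent end-point.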
# POLH inh – blocks human DNA polymerase eta activity | Q9Y253 | recombinant Pol eta, fluorescent DNA replication assay | Potency, µM (series often up to 114 µM), without a hit: at the highest dose activity change, negative = inhibition, usual class: inhibitors | 390,000 tested, 1.2% active; further: potency means the concentration at half of the fitted maximal effect; on the % scale 0 is the no-effect control and ±100 the full control effect
# Target sequence (Q9Y253 whole entry, looked up): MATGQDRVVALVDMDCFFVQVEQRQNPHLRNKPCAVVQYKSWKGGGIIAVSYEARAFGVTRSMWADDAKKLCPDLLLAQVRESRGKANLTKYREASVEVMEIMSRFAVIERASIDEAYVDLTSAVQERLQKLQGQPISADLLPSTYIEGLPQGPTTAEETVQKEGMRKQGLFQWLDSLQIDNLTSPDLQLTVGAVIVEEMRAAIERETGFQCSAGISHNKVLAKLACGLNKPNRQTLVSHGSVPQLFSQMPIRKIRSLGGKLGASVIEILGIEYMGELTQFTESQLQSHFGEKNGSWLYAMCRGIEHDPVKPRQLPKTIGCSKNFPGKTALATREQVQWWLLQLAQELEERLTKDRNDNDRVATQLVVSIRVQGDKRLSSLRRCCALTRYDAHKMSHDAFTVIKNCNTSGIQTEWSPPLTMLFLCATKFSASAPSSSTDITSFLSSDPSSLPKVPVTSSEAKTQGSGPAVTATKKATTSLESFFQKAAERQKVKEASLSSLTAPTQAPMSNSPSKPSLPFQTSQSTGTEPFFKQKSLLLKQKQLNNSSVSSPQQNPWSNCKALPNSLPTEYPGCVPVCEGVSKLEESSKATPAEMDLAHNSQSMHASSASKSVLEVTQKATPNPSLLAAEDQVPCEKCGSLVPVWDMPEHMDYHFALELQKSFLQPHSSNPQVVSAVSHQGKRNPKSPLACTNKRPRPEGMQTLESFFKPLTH
#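 Pol eta (10 nM) was preincubated with compounds for 15 min at room temperature, after which fluorescent replication substrate (50 nM final) was added to start the reaction. Fluorescence was read kinetically at 0 and 10 min.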
# POLI inh – inhibitors of human DNA polymerase iota; Potency, µM (doses to about 115 µM), for the others: at the highest dose activity, negative = inhibition, usual class: inhibitors; 390,000 tested, 1% active; Pol iota fluorescent replication assay, 10 min; further: potency means the concentration at half of the fitted maximal effect
#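 Fluorescent replication assay read twice, at 0 min and 10 min after adding 50 nM (final) substrate. Enzyme (10 nM) and compounds were first incubated 15 min at room temperature; enzyme-free buffer wells were negative controls.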
# WRN inhibitor – inhibitors of human WRN helicase; WRN helicase unwinding, fluorescent forked duplex, kinetic; AID 651768; 360,000 tested, 0.46% active; Potency, µM (highest dose often 114 µM), for the others: at the highest dose activity change, negative = inhibition, hits mostly inhibitors; further: potency means the concentration at half of the fitted maximal effect; on the % scale 0 is the no-effect control and ±100 the full control effect; nearly all actives have a fitted effect of over 55% in size
#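 Fluorescence dequenching readout, ex 525 nm/em 598 nm, kinetic mode: forked duplex DNA (100 nM final) with adjacent fluorophore and quencher unwound by WRN (20 nM final) with 2 mM ATP. Compound preincubation 15 min, room temperature.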
# POLK inh – DNA polymerase kappa (human) inhibition; Q9UBT6; purified Pol kappa, fluorescent DNA synthesis assay, 10 min; Potency, µM (titrated, usually from 107 µM), for the others: at the top dose activity, negative = inhibition, hits mostly inhibitors; 400,000 tested, 0.53% active; further: potency means the concentration at half of the fitted maximal effect; on the % scale 0 is the no-effect control and ±100 the full control effect
#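 Fluorescent qHTS in 1536-well format: enzyme (10 nM) and compound sat 15 min at room temperature before 50 nM substrate (final) was added. Signal taken at 0 and 10 min; no-enzyme buffer wells were negative controls.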
# Pol beta inh – blocks human DNA polymerase beta activity; Pol beta primer extension/strand displacement, fluorescence kinetic; Potency, µM (doses to about 114 µM), inactives show at the highest dose activity change, negative = inhibition, usual class: inhibitors; 340,000 tested, 1.3% active; further: potency means the concentration at half of the fitted maximal effect; on the % scale 0 is the no-effect control and ±100 the full control effect
#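 Homogeneous kinetic assay of primer extension and strand displacement by 10 nM Pol beta, preincubated 15 min at room temperature with compound before 50 nM substrate (final) was added. Read at 0 and 10 min; four-parameter Hill fit.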
# Numbers without * were called inactive; ? = inconclusive; / = no result shown; [ ] = another dose, or the depositor's remark. Sampled rows, rich in hits. Any-hit rate of the full collection: about 2.8%. Unless noted, the call rests on the fitted dose curve; in most records, active means well fitted curve in the direction sought with a large enough effect; inconclusive means small, poorly fitted or top-dose-only effect, or another doubt; inactive means no such curve, though single readings can be large; an effect the other way counts as inactive or inconclusive.
SMILES,PI5P4K alpha inh,POLH inh,POLI inh,WRN inhibitor,POLK inh,Pol beta inh
CCOc1ccc(Br)cc1C1=NN(C(C)=O)C(c2ccc([N+](=O)[O-])s2)O1 (stereo unspecified),-21,50µM*,50µM*,6%[11.6 µM],-47%,18µM*
Cc1c(C2=CCN(S(=O)(=O)c3ccc(CC(C)C)cc3)CC2)c2ccccc2n1CC(=O)N1CCCC1,/,-15%,?,/,-24%,-25%
COc1ccccc1NC(=O)CN1C(=O)c2cccc3cccc1c23,/,-8%,1%,/,-4%,0%
Cc1[nH]nc2c1C1(C(=O)Nc3ccc([N+](=O)[O-])cc31)C(C#N)=C(N)O2 (stereo unspecified),-56*,-4%,2%,-4%,-10%,-1%
CCOC(=O)c1c(C)[nH]c(C)c1S(=O)(=O)N(C)CC(=O)Nc1ccc(OC)cc1,/,-21%,26%,/,-11%,4%
O=C1NC(=S)S/C1=C\c1coc2ccccc2c1=O,-73*,-19%,?,-22%,-3%,17%
Cc1ccc(NC(=O)CCCn2nc(C)c3c(C)n(-c4ccccc4)nc3c2=O)c(Cl)c1,0,-1%,6%,0%,-2%,17%
Cc1ccccc1-n1c(SC/C(O)=C(\C#N)c2nc3ccccc3[nH]2)nnc1-c1ccncc1,?,?,?,-16%,-31%,?
Cc1ccc(/C=C/C(=O)NCCc2ccccc2)o1,-60*,?,?,-5%,-13%,-29%
Cc1cccc(OCC(=O)NCC(=O)N=Nc2c(O)[nH]c3ccc([N+](=O)[O-])cc23)c1,?,?,57%,-5%,-10%,45µM*
O=C(CSc1nnc(NC(=O)c2ccccc2)s1)NCc1ccco1,-11,-10%,-9%,-5%,-17%,3.2µM*
COc1ccc(OC)c(NC(=O)Cn2cnc3onc(-c4ccc(Cl)cc4)c3c2=O)c1,/,-8%,28%,/,-4%,26%
COc1ccc(/C=C/c2ccc(=O)n(Cc3ccccc3)n2)cc1,-51*,-10%,63%,-15%,-7%,-6%
CCN(c1ccccc1)S(=O)(=O)c1ccc(Oc2ccccc2C(C)=O)nc1,0,-25%,2%,3%,1%,/
Cc1ccc(S(=O)(=O)/N=C2\C=C(Nc3cccc(C(=O)O)c3)C(=O)c3ccccc32)c(C)c1,-22,22µM*,5µM*,?,-17%,?
NC(=O)c1cc[n+](CC2=C(C(=O)O)N3C(=O)[C@@H](NC(=O)[C@@H](c4ccccc4)S(=O)(=O)[O-])[C@H]3SC2)cc1,/,3.2µM*,14µM*,/,27µM*,10µM*
Cc1ccccc1NCC(=O)N=Nc1c(O)[nH]c2ccc([N+](=O)[O-])cc12,-15,-9%,44%,-7%,-29%,9%
Cc1ccc(NCN2C(=O)C3C4C=CC(C4)C3C2=O)cc1 (stereo unspecified),?,-6%,2%,1%,-3%,17%
O=C(Nc1ncnc2sc3c(c12)CCCCC3)c1ccco1,2,22µM*,-4%,2%,-8%,7%
O=C(O)CCC(=O)Nc1ccc(Cc2ccc(NC(=O)CCC(=O)O)c(O)c2)cc1O,-5,16µM*,?,-9%[57.1 µM],-41%,0%
Cc1ccccc1Nc1nn2c(=O)c3ccc(C(=O)NCC(C)c4ccccc4)cc3nc2s1 (stereo unspecified),/,-9%,20%,/,-18%,1%
CCCc1ccc(OCc2nc(-c3ccc(NC(=O)c4cccs4)cc3)no2)cc1,-7,?,8%,-10%,-2%,?
O=C1c2cccc3c([N+](=O)[O-])c(O)cc(c23)C(=O)N1Nc1ccccc1,-61*,-13%,15%,-2%,-8%,-4%
COc1cccc(C(=O)c2cn(CC(=O)NCc3ccco3)c3nc(C)ccc3c2=O)c1,-29,40µM*,22µM*,?,89µM*,?
O=C1N/C(=N\S(=O)(=O)Cc2ccccc2)S/C1=C/c1cccc([N+](=O)[O-])c1,?,50µM*,?,-4%[11.6 µM],-7%,0%
SMILES,PI5P4K alpha inh,POLH inh,POLI inh,WRN inhibitor,POLK inh,Pol beta inh
CC(=O)c1ccc(S(=O)(=O)Nc2ccc(C(=O)N(C)CC(=O)Nc3cccc(C)c3C)cc2)cc1,?,32µM*,?,5%[11.6 µM],?,/
C[C@H]1c2cccc(O)c2C(O)=C2C(=O)C3(O)C(O)=C(C(N)=O)C(=O)[C@@H](N(C)C)[C@@H]3[C@@H](O)[C@@H]21 (stereo partly specified),-2,-8%,-13%,3%,1%,/
O=C(COc1ccc(Br)cc1Cl)c1ccc[nH]1,-25,-7%,52%,-13%,-26%,?
COc1ccc2nc(N=NC3=C(O)CC(C)(C)CC3=O)sc2c1,-14,-17%,5%,-3%,-17%,4%
CCOC(=O)c1ccc(-c2ccc3c(=O)c4ccccc4n(C)c3c2)cc1F,-4,?,?,-4%,-18%,-2%
COc1ccc(S(=O)(=O)N(CC(=O)N2CCOCC2)Cc2ccccc2)cc1,/,8%,11%,-10%,0%,33%
O=C1C(=O)c2c(ccc3ccccc23)-c2ccccc21,8,7.9µM*,54%,-10%[11.6 µM],-1%,/
Cn1nc(C(=O)NCCc2ccc(S(N)(=O)=O)cc2)c2ccccc2c1=O,2,-13%,12%,2%,14%,-11%
CC(=O)c1cccc(NS(=O)(=O)c2cc(OCC(N)=O)c(C)cc2Cl)c1,-4,-7%,13%,3%,-1%,34%
O=C(CSc1nnc(-c2ccncc2)n1-c1ccccc1Cl)Nc1ccc(C(=O)O)cc1,-65*,4%,23%,-5%,-25%,-17%
O=C(O)COc1ccc(/C=C/C(=O)c2ccc3ccccc3c2)cc1,-12,25µM*,18µM*,?,-13%,-11%
Cc1cccc(NC(=O)CN2C(=O)S/C(=C\c3ccc(-c4cccc(C(=O)O)c4C)o3)C2=O)c1,-3,35µM*,?,-10%,-17%,7%
COc1ccccc1N(C)S(=O)(=O)c1ccc(C(=O)Nc2cccc(S(=O)(=O)N3CCOCC3)c2)cc1,9,-28%,31%,-2%,-3%,/
c1ccc(-c2ccc3c(c2)c2c4n3CCN=C4CCC2)cc1,/,-10%,10%,3%,8%,2%
Cc1cccc(Nc2ncnc3ccc(Br)cc23)c1,-15,-9%,-14%,6%,-8%,-2%
Cc1c(Cl)ccc(S(=O)(=O)NCCCn2ccnc2)c1Cl,-6,-16%,6%,0%,4%,-9%
CC1=NOC(=O)/C1=C\c1ccc(-c2cc(Cl)ccc2Cl)o1,-23,-21%,-11%,?,-18%,-2%
CCCC[C@@H](C=O)NC(=O)[C@H](CC(C)C)NC(=O)OCc1ccccc1,/,/,/,/,3%[19.4 µM],/
Cc1ccc2nc(/C(C#N)=C\c3ccc(N4CCOCC4)o3)[nH]c2c1,-24,?,?,45µM*,-20%,35µM*
